{"source": "PubChem BioAssay (EPA / NIEHS)", "note": "Active and inactive are the calls of the source. Rule for the calls, unless noted: active = hit-call score of the fitted dose curve at least 0.9, where 1 is the maximum; inconclusive = response in the unintended direction; inactive = score below 0.9.", "data": [{"target": "Peroxisome proliferator-activated receptor gamma (Homo sapiens) (UniProt P37231)", "sequence (P37231 whole entry, looked up, the tested form may be a part)": "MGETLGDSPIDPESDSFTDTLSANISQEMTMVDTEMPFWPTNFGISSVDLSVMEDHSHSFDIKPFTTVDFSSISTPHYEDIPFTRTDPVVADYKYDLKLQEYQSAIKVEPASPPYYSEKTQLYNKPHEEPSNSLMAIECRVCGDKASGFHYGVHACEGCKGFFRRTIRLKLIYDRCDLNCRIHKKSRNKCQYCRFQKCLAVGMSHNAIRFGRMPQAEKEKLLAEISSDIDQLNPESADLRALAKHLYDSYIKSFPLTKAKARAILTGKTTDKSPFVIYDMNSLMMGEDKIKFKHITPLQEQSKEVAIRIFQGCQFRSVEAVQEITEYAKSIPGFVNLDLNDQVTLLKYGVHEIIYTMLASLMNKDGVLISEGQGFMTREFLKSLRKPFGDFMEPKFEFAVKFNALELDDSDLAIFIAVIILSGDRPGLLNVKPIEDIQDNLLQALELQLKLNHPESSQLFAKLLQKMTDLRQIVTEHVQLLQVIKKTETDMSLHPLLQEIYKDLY", "experiment": "OT_PPARg_PPARgSRC1_1440: Odyssey Thera (OT) 24-hour Protein-Complementation Assay for Peroxisome Proliferator-activated Receptor Gamma/ SRC-1 Co-activator (AID 2283388);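 note: nuclear to cytoplasmic ratio of reconstituted Venus YFP fluorescence in fixed imaged cells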", "details": "not given", "outline": "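Cells carrying the PPARg/SRC-1 fragment-complementation reporter receive compound for 24 hours, are fixed and counterstained with Draq5, then imaged. Increased nuclear relative to cytoplasmic YFP fluorescence above DMSO baseline indicates binding activity.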", "values": [{"smiles": "O=C(O)CCC(=O)O", "outcome": "inactive"}, {"smiles": "O=S(=O)(O)c1ccc(N=Nc2c(O)ccc3ccccc23)cc1", "outcome": "inactive"}, {"smiles": "CCCCCC(=O)OCC", "outcome": "inactive"}, {"smiles": "C=C[Si](OCCOC)(OCCOC)OCCOC", "outcome": "inactive"}, {"smiles": "O=C(Oc1ccccc1)c1ccccc1O", "outcome": "inactive"}, {"smiles": "CN(C)c1ccc2nc3ccc(=[N+](C)C)cc-3sc2c1", "outcome": "inactive"}, {"smiles": "CCCCCCCOC(=O)c1ccc(O)cc1", "outcome": "inactive"}, {"smiles": "C[Si]1(C)O[Si](C)(C)O[Si](C)(C)O[Si](C)(C)O[Si](C)(C)O1", "outcome": "inactive"}, {"smiles": "Fc1ccc(Br)cc1", "outcome": "inactive"}, {"smiles": "CCCCCCCCCC(C)=O", "outcome": "inactive"}, {"smiles": "O=C(O)c1ccc2c(c1)C(=O)OC2=O", "outcome": "inactive"}, {"smiles": "CCC1COC(=O)O1", "note": "(stereo not drawn)", "outcome": "inactive"}, {"smiles": "C=C[C@@]1(C)CC(=O)[C@]2(O)[C@@]3(C)[C@@H](O)CCC(C)(C)[C@@H]3[C@H](O)[C@H](OC(C)=O)[C@@]2(C)O1", "outcome": "inactive"}, {"smiles": "CC(C)(c1ccccc1)c1ccc(Nc2ccc(C(C)(C)c3ccccc3)cc2)cc1", "outcome": "inactive"}, {"smiles": "CCCCCCCCCCCCc1ccc(O)cc1", "outcome": "inactive"}, {"smiles": "CCCCCCC=O", "outcome": "inactive"}, {"smiles": "CCCCC(CC)COC(=O)/C=C/c1ccc(OC)cc1", "note": "(stereo not drawn)", "outcome": "inactive"}, {"smiles": "CCCCNS(=O)(=O)c1ccccc1", "outcome": "inactive"}, {"smiles": "Cc1ccc([N+](=O)[O-])cc1N", "outcome": "inactive"}, {"smiles": "CC(C)c1ccc(O)c(C(C)C)c1", "outcome": "inactive"}, {"smiles": "CCCCC(C=O)CC", "note": "(stereo not drawn)", "outcome": "inactive"}, {"smiles": "N#Cc1ccc(C(c2ccc(C#N)cc2)n2cncn2)cc1", "outcome": "inactive"}]}, {"read-out": "not listed separately", "experiment": "CEETOX_H295R_11DCORT: CeeTox H295R High-throughput Steroidogenesis Assay for 11-Deoxycortisol (11DCORT) (AID 2283432; active = hit-call score of the fitted dose curve at least 0.9, where 1 is the maximum; inactive = score below 0.9;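 for AC50: human adrenal H295R cells prestimulated with 10 µM forskolin for 48 h; 11-deoxycortisol secreted into the medium measured by LC-MS/MS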)", "details": "actives raise or lower the signal", "outline": "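Steroidogenesis in human H295R cells: 48 h chemical exposure after forskolin priming, 11-deoxycortisol measured by LC-MS/MS.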", "values": [{"smiles": "CN(C)c1ccc2nc3ccc(=[N+](C)C)cc-3sc2c1", "outcome": "inactive"}, {"smiles": "O=C(OCc1ccccc1)c1ccc(O)cc1", "AC50": "36.8 µM (active)"}, {"smiles": "C=C[C@@]1(C)CC(=O)[C@]2(O)[C@@]3(C)[C@@H](O)CCC(C)(C)[C@@H]3[C@H](O)[C@H](OC(C)=O)[C@@]2(C)O1", "AC50": "0.51 µM (active)"}, {"smiles": "CC(C)(C)NC(=O)[C@H]1CC[C@H]2[C@@H]3CC[C@H]4NC(=O)C=C[C@]4(C)[C@H]3CC[C@]12C", "AC50": "34.4 µM (active)"}, {"smiles": "COc1ccc(-c2coc3cc(O)cc(O)c3c2=O)cc1", "AC50": "6.15 µM (active)"}, {"smiles": "C=CC(=O)OCCCCCCOC(=O)C=C", "outcome": "inactive"}, {"smiles": "CC(C)(c1ccccc1)c1ccc(Nc2ccc(C(C)(C)c3ccccc3)cc2)cc1", "AC50": "2.72 µM (active)"}, {"smiles": "CCOC(=O)C1=NN(c2ccc(Cl)cc2Cl)C(C)(C(=O)OCC)C1", "note": "(stereo not drawn)", "outcome": "inactive"}, {"smiles": "CCN1CN(CC)CN(CC)C1", "outcome": "inactive"}, {"smiles": "COc1ccc(C(=O)c2ccccc2)c(O)c1", "outcome": "inactive"}, {"smiles": "O=C(O)c1cc(O)c2ccccc2c1O", "outcome": "inactive"}]}]}
